PLK1 kinase inh: blocks human PLK1 kinase activity. recombinant PLK1 kinase, TR-FRET peptide phosphorylation. P53350. 97,000 compounds, 0.53% hits. inhibition, % at 10 µM;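 active means inhibition of 50% or more in the single-concentration screen; inactive means inhibition below 50%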
hDAT+cocaine: changed human dopamine transporter uptake under cocaine IC80 | Q01959 | LLC-PK1 hDAT cells, [14C]-dopamine uptake with cocaine IC80; actives deviate in either direction | B-score at 10 µM | 110,000 compounds, 1.3% hits | AID 449768;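 active means Z score or B-score, a plate-position-corrected score, falls beyond the plate's 99.7% confidence bounds, in either direction; inactive means both scores lie inside the 99.7% bounds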
sdo1 growth: restores growth of sdo1-depleted yeast; 140,000 compounds, 0.21% hits; S. cerevisiae sdo1-depleted JHY4D growth rescue, OD600 30 h; hits give high values; pdr5 snq2 efflux-pump mutant strain; z-score at 10 µM;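 active means z-score above 3 at both the 24 hr and the 30 hr optical density reads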
Cav3 T inh: inhibitors of human Cav3.2 T-type calcium channel | AID 449739 | Cav3.2-expressing cells, Fluo-4 calcium fluorescence FDSS; hits give low values | B-score at 10 µM | O95180 | 100,000 compounds, 4% hits;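 active means single-dose well whose peak fluorescence ratio is a statistical outlier from its plate by either plate-standardised score or position-corrected B-score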
Plk1 PBD FP: inhibitors of human Plk1 polo box domain binding | P53350 | Plk1 PBD phosphopeptide binding, fluorescence polarization | inhibition, %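 (tested at about 20 µM)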 | 97,000 compounds, 0.13% hits | AID 693; in the data active means inhibition above about 34%, passing the limit was not always enough
PTK2B oligo ant: Pyk2 (human) oligomerization antagonism | Q14289 | Q293 cells, Pyk2 FERM NanoBiT luminescence; hits give low values | z-score (the deposit names both 25 µM and 10 µM) | 99,000 compounds, 0.83% hits;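 active means Z-score of -3 or lower, scaled per plate to the spread of control and sample wells; inactive means z-score above -3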;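 further: negative z-score means lost luminescence so less FERM oligomerization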
Target sequence (Q14289 whole entry, looked up): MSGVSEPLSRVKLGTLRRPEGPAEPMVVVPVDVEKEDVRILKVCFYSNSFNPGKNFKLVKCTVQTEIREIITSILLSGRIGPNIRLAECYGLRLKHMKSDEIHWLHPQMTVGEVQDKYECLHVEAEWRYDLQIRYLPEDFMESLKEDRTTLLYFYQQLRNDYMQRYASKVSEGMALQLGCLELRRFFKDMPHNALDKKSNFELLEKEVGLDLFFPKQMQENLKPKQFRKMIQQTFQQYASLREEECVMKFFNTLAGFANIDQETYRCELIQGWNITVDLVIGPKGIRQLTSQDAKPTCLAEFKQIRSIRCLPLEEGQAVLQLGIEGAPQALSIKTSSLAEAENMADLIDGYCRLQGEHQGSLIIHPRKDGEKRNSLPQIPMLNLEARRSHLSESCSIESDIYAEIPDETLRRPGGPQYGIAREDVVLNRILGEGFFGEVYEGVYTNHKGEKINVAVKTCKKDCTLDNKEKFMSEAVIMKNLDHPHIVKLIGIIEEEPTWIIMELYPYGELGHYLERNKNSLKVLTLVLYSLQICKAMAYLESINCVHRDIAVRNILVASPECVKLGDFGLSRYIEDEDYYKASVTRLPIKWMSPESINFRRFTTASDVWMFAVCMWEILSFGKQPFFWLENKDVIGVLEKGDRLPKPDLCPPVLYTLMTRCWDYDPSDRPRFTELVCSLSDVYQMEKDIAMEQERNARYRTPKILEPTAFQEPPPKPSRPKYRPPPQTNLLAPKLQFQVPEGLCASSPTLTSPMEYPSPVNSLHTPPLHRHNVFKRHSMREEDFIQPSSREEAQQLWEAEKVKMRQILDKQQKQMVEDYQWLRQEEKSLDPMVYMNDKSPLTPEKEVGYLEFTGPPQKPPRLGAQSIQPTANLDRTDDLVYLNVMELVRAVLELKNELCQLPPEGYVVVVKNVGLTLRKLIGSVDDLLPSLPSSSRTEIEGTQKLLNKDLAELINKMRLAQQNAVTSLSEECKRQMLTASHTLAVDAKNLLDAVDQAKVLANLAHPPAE
SDO1 rescue DR: confirmation of growth rescue in SDO1-depleted yeast, bone marrow failure | shares compounds with sdo1 growth | S. cerevisiae JHY4D (SDO1-depleted) growth rescue, OD600, 30 h; hits give high values; efflux-deficient strain, SNQ2 and PDR5 mutated | OD recovery (no concentration beside the values) | 440 compounds, 44% hits | AID 949;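 active means yeast growth recovered at 30 hours, either rising with dose fitted slope above 0.001 or with average optical density gain above 0.07, some results past the limit were not filed as active; inactive means growth falling with dose or no effect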
Numbers stand for hits; 0 = inactive; - = no result shown. Only some compounds are listed: those with a hit (about 4.7% of all), similar ones and a draw of the others.

SMILES	PLK1 kinase inh	hDAT+cocaine	sdo1 growth	Cav3 T inh	Plk1 PBD FP	PTK2B oligo ant	SDO1 rescue DR
CCN1CCN(c2ccc(NC(=O)c3ccc4c(c3)[nH]c(=O)n4Cc3ccc(OC)cc3)cc2)CC1	-	-	0	-	-	-	-
S=C(Nc1ccccc1)Nc1nc2ccccc2n1CCOc1ccc(Br)cc1	-	-	7.6	-	-	-	0.089
O=C(CCCn1c(=O)[nH]c2cc(Cl)ccc2c1=O)NCCC1=CCCCC1	0	0	6.74	0	0	0	0.0914
COc1ccc(CCN2C(=O)c3cccc4cccc(c34)C2=O)cc1OC	0	-	0	-	0	0	0.094
COc1ccc(C2=NOC(C(=O)NCCCN3CCOCC3)C2)cc1 (stereo not given)	0	0	0	0	0	0	-
COc1ccccc1NC(=O)/C(=C/c1cccc([N+](=O)[O-])c1)c1ccccc1	-	-	0	-	-	-	-
COc1ccc(-n2c(COc3ccc(C)cc3)nnc2SCc2ccc(C#N)cc2)cc1	0	0	0	0	0	0	-
Cc1nc2ccccc2c(=O)n1/N=C/c1cccnc1	0	0	3.06	0	0	0	0
Cc1ccc(NC(=O)CCn2ccc([N+](=O)[O-])n2)nc1	-	-	0	-	-	-	-
CCOC(=O)c1nnn(-c2nonc2N)c1CN1CCc2ccccc2C1	0	0	11	0	0	0	0.11
COc1ccc(-n2c(C)cc(-c3csc(N)n3)c2C)cc1	-	-	0	-	-	0	-
CN1CCN(c2ccc(Cl)cc2NC(=O)c2ccc(S(=O)(=O)N(C)C)cc2)CC1	0	0	4.3	0	0	0	0
CCCCOCCCNC(=O)c1ccc([N+](=O)[O-])c(C)c1	-	-	0	-	-	-	-
COc1ccc(CNc2nc3c(c(=O)n(Cc4ccc(Br)cc4)c(=O)n3C)n2C)cc1	0	0	0	0	0	0	0
O=C(CCC(=O)NC1CCCCCC1)Nc1nnc(C(F)(F)F)s1	0	0	0	0	0	0	-
COc1ccc(CC(=O)NCc2ccc3c(c2)OCO3)cc1	0	0	0	0	0	0	-
C=CCOC(=O)Nc1c(C(=O)OC)[nH]c2ccccc12	0	0	3.9	0	0	0	0
CCCC(=O)C1=C(O)C(C(=O)OC)C(C)(C)CC1=Nc1ccccc1 (stereo not given)	0	0	0	-	0	0	-
O=C(OC1C[C@@H]2CC3C[C@H](C1)N2CC3=O)c1c[nH]c2ccccc12 (stereo not given in full)	-	0	-	0	-	-	-
O=C(CSc1nnc(SCC(=O)c2ccco2)s1)c1ccco1	0	0	0	-	0	0	0
CC(=O)C[C@H]1c2ccccc2S(=O)(=O)N1c1ccccc1	-	0	-	0	-	-	-
Cc1ccc(-n2[nH]c(C)c(C=Nc3cc(C)ccn3)c2=O)cc1	0	0	9.4	0	0	0	0.07
O=C1CCCN1c1ccc(S(=O)(=O)NCCOc2ccccc2)cc1	0	0	0	0	0	0	-
NCCNc1ccc([N+](=O)[O-])c(NC2CC2)c1	-	-	0	-	-	-	-
CC(C(=O)Nc1cccnc1)N1C(=O)c2ccccc2C1=O (stereo not given)	0	0	4.1	0	0	0	0.088
SMILES	PLK1 kinase inh	hDAT+cocaine	sdo1 growth	Cav3 T inh	Plk1 PBD FP	PTK2B oligo ant	SDO1 rescue DR
COc1ccc(N2CC(C(=O)NCCCN3CCOCC3)CC2=O)cc1 (stereo not given)	0	0	0	0	0	0	0.0836
Cc1nc(CSc2ccc(Cl)cc2)cc(N2CCOCC2)n1	0	0	0	0	0	0	-
C=C1N(c2ccccc2)C(=O)OC1(C)C	-	-	0	-	-	-	-
CCOC(=O)N1CCN(C(=O)Cn2ccc3c(OC)cccc3c2=O)CC1	-	0	-	0	-	-	-
CCn1c(=O)cc(SCC(=O)Nc2ccc3c(c2)OCO3)c2ccccc21	0	0	0	0	0	0	-
N#CC(C(=O)C1CCCCC1)c1nc2ccccc2[nH]1 (stereo not given)	0	0	8.8	0	0	0	0
C=CCn1c(=NC(=O)CC)n(C)c2ccccc21	-	-	0	-	-	-	-
Cc1ccc(C(=O)COC(=O)CCC(=O)NC2CCCCC2)cc1C	0	0	8.25	0	0	0	0
Nc1ccc(-n2nncc2-c2ccc(Cl)cc2)cc1	0	0	13	0	0	0	0
CN(CC(=O)NCc1cccnc1)S(=O)(=O)c1ccc2c(c1)c(=O)n(C)c(=O)n2C	0	0	3	0	0	-	0.074
